According to PubChem BioAssay (EPA / NIEHS):
Active and inactive are the calls of the source. How the source made its calls: active means hit-call score of the fitted dose curve at least 0.9, where 1 is the maximum; inactive means score below 0.9.

Experiments:
Conditions in all cases: mRNA level, 48 h; actives raise or lower the signal
[1] = read-out: Alpha-fetoprotein (AFP) gene, AFP (gene 174); assay: LTEA_HepaRG_AFP: Life Technologies and Expression Analysis (LTEA) Assay for Alpha-fetoprotein (AFP) gene using HepaRG (AID 2283472)
Procedure, shortened: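 qRT-PCR (Fluidigm TaqMan) readout of AFP transcript, normalized to three housekeeping genes, fitted bidirectionally against 0.5% DMSO baseline. HepaRG cells received chemicals for 48 h in serum-free induction medium, top concentration 100 uM, half-log steps.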

BCL2L11 (gene 10018) = assay: LTEA_HepaRG_BCL2L11: Life Technologies and Expression Analysis (LTEA) Assay for Bcl-2 (BCL2L11) gene using HepaRG (AID 2283473)
Procedure, shortened: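 Differentiated human HepaRG cells in serum-free induction medium were exposed in duplicate for 48 h to eight concentrations (top 100 uM, half-log steps, 0.5% DMSO). BCL2L11 mRNA was quantified by TaqMan qRT-PCR, normalized to ACTB/GAPDH/POLR2A, bidirectional fit versus DMSO.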

[2] = read-out: Apolipoprotein A-V (APOA5) gene, APOA5 (gene 116519); assay: LTEA_HepaRG_APOA5: Life Technologies and Expression Analysis (LTEA) Assay for Apolipoprotein A-V (APOA5) gene using HepaRG (AID 2283474)
Procedure, shortened: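 Differentiated human HepaRG cells were exposed in duplicate for 48 h to eight half-log concentrations from 100 uM in 0.5% DMSO. APOA5 mRNA was quantified by TaqMan qRT-PCR, normalized to ACTB, GAPDH and POLR2A, and fitted bidirectionally against DMSO.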

[3] = read-out: Apoptosis regulator Bcl-2 (Homo sapiens) (UniProt P10415); assay: LTEA_HepaRG_BCL2: Life Technologies and Expression Analysis (LTEA) Assay for Bcl-2 gene using HepaRG (AID 2283475)
Procedure, shortened: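 qRT-PCR read-out (Fluidigm TaqMan) of BCL2 transcript, normalised to three housekeeping genes, after 48 h chemical exposure of HepaRG cells; 8-point half-log series, top 100 uM, 0.5% DMSO vehicle. Gain or loss of signal fitted relative to DMSO baseline.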

[4] = read-out: Bcl-2 (BID) gene, BID (gene 637); assay: LTEA_HepaRG_BID: Life Technologies and Expression Analysis (LTEA) Assay for Bcl-2 (BID) gene using HepaRG (AID 2283476)
Procedure, shortened: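 HepaRG, 48 h exposure, 8-pt half-log series, top 100 uM, 0.5% DMSO vehicle, duplicates. Readout: BID mRNA by TaqMan qRT-PCR; housekeeping-normalized; bidirectional curve fit vs DMSO baseline.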

Caspase-3 (Homo sapiens) = Caspase-3 (Homo sapiens) (UniProt P42574); assay: LTEA_HepaRG_CASP3: Life Technologies and Expression Analysis (LTEA) Assay for cysteine-aspartic acid protease (CASP3) using HepaRG (AID 2283477)
Procedure, shortened: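 Differentiated human HepaRG cells in serum-free induction medium were exposed 48 h to 8-point half-log concentrations from 100 uM (0.5% DMSO vehicle). CASP3 mRNA was measured by qRT-PCR, normalised to ACTB, GAPDH and POLR2A, with bidirectional fitting against DMSO.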

[5] = read-out: Cytochrome P450 (CYP24A1), CYP24A1 (gene 1591); assay: LTEA_HepaRG_CYP24A1: Life Technologies and Expression Analysis (LTEA) Assay for Cytochrome P450 (CYP24A1) using HepaRG (AID 2283478)
Procedure, shortened: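 Differentiated HepaRG cells, pre-cultured 48 h, were exposed in duplicate for 48 h in serum-free induction medium to 8 half-log concentrations (top 100 uM, 0.5% DMSO). CYP24A1 mRNA was quantified by TaqMan qRT-PCR, normalized to ACTB/GAPDH/POLR2A, fitted bidirectionally versus DMSO.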

[6] = read-out: Cytochrome P450 (CYP1A2), CYP1A2 (gene 1544); assay: LTEA_HepaRG_CYP1A2: Life Technologies and Expression Analysis (LTEA) Assay for Cytochrome P450 (CYP1A2) using HepaRG (AID 2283479)
Procedure, shortened: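 Differentiated human HepaRG cells in serum-free induction medium were exposed in duplicate for 48 h to 8-point half-log concentrations up to 100 uM in 0.5% DMSO. CYP1A2 mRNA measured by qRT-PCR, normalized to ACTB, GAPDH, POLR2A; bidirectional fit vs DMSO.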

[7] = read-out: cysteine-aspartic acid protease (CASP8), CASP8 (gene 841); assay: LTEA_HepaRG_CASP8: Life Technologies and Expression Analysis (LTEA) Assay for cysteine-aspartic acid protease (CASP8) using HepaRG (AID 2283480)
Procedure, shortened: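 CASP8 transcript measured by TaqMan qRT-PCR with ACTB/GAPDH/POLR2A normalization, after 48 h chemical exposure of HepaRG cells in serum-free induction medium. Eight concentrations, top 100 uM, half-log steps, 0.5% DMSO vehicle; fits in both directions versus DMSO.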

[8] = read-out: Cytochrome P450 (CYP2B6), CYP2B6 (gene 1555); assay: LTEA_HepaRG_CYP2B6: Life Technologies and Expression Analysis (LTEA) Assay for Cytochrome P450 (CYP2B6) using HepaRG (AID 2283481)
Procedure, shortened: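 Differentiated HepaRG cells, serum-free induction medium, exposed 48 h in duplicate to 8-point half-log concentrations from 100 uM in 0.5% DMSO. CYP2B6 mRNA by qRT-PCR, normalized to ACTB, GAPDH, POLR2A; bidirectional fit versus DMSO.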

[9] = read-out: Cytochrome P450 2C19 (Homo sapiens) (UniProt P33261); assay: LTEA_HepaRG_CYP2C19: Life Technologies and Expression Analysis (LTEA) Assay for CYP2C19 using HepaRG (AID 2283482)
Procedure, shortened: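 Differentiated human HepaRG cells were exposed for 48 h in serum-free induction medium to 8 concentrations (top 100 uM, half-log steps, 0.5% DMSO). CYP2C19 mRNA was measured by qRT-PCR, normalized to ACTB/GAPDH/POLR2A, and fitted bidirectionally against DMSO.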

CYP2C8 (gene 1558) = assay: LTEA_HepaRG_CYP2C8: Life Technologies and Expression Analysis (LTEA) Assay for CYP2C8 using HepaRG (AID 2283483)
Procedure, shortened: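 CYP2C8 expression measured by TaqMan qRT-PCR and normalized to three housekeeping genes. HepaRG cultures were treated for 48 h with an eight-point half-log series topping at 100 uM, vehicle 0.5% DMSO, duplicates; fitted both directions against DMSO.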

CYP2C9 (gene 1559) = assay: LTEA_HepaRG_CYP2C9: Life Technologies and Expression Analysis (LTEA) Assay for CYP2C9 using HepaRG (AID 2283484)
Procedure, shortened: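 CYP2C9 transcript level, quantified by TaqMan qRT-PCR against three housekeeping genes, was fitted bidirectionally relative to 0.5% DMSO. HepaRG cultures were treated 48 h, in duplicate, at eight half-log concentrations topping at 100 uM.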

CYP2E1 (gene 1571) = assay: LTEA_HepaRG_CYP2E1: Life Technologies and Expression Analysis (LTEA) Assay for CYP2E1 using HepaRG (AID 2283485)
Procedure, shortened: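 CYP2E1 transcript was measured by TaqMan qRT-PCR in human HepaRG cultures after 48 h chemical exposure (top 100 uM, half-log steps, 0.5% DMSO vehicle). Housekeeping-gene normalization; gain or loss fitted relative to DMSO baseline.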

CYP4A11 (gene 1579) = assay: LTEA_HepaRG_CYP4A11: Life Technologies and Expression Analysis (LTEA) Assay for CYP4A11 using HepaRG (AID 2283486)
Procedure, shortened: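 Differentiated HepaRG cells, serum-free induction medium, exposed 48 h in duplicate to 8-point half-log series from 100 uM in 0.5% DMSO. CYP4A11 mRNA measured by qRT-PCR, normalized to ACTB, GAPDH, POLR2A; bidirectional fit versus DMSO.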

[10] = read-out: Cytochrome P450 3A4 (Homo sapiens) (UniProt P08684); assay: LTEA_HepaRG_CYP3A4: Life Technologies and Expression Analysis (LTEA) Assay for CYP3A4 using HepaRG (AID 2283487)
Procedure, shortened: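 HepaRG, 48 h exposure, 8-pt CRC from 100 uM (half-log), 0.5% DMSO, duplicates; serum-free induction medium. Readout: CYP3A4 mRNA, qRT-PCR, ACTB/GAPDH/POLR2A normalization. Bidirectional fit vs DMSO.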

[11] = read-out: DNA damage-inducible transcript 3 (DDIT3), DDIT3 (gene 1649); assay: LTEA_HepaRG_DDIT3: Life Technologies and Expression Analysis (LTEA) Assay for DNA damage-inducible transcript 3 (DDIT3) using HepaRG (AID 2283488)
Procedure, shortened: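 qRT-PCR readout (Fluidigm TaqMan), housekeeping-normalized to ACTB, GAPDH, POLR2A. HepaRG cells, 48 h exposure, 8-point half-log series from 100 uM in 0.5% DMSO, duplicates. Gain or loss of signal fitted against DMSO baseline.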

[12] = read-out: Pro-epidermal growth factor (Homo sapiens) (UniProt P01133); assay: LTEA_HepaRG_EGF: Life Technologies and Expression Analysis (LTEA) Assay for Epidermal growth factor (EGF) using HepaRG (AID 2283489)
Procedure, shortened: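 Differentiated human HepaRG cells, plated 48 h then switched to serum-free induction medium, were exposed for 48 h to test chemicals (8-point half-log series, top 100 uM, 0.5% DMSO). EGF mRNA was quantified by qRT-PCR, normalized to ACTB, GAPDH, POLR2A.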

[13] = read-out: Early growth response protein 1 (EGR1) transcription factor, EGR1 (gene 1958); assay: LTEA_HepaRG_EGR1: Life Technologies and Expression Analysis (LTEA) Assay for Early growth response protein 1 (EGR1) transcription factor using HepaRG (AID 2283490)
Procedure, shortened: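 EGR1 transcript levels quantified by qRT-PCR (Fluidigm arrays) against three housekeeping genes after 48 h chemical exposure of HepaRG cells. Eight-point half-log series topping at 100 uM, 0.5% DMSO vehicle, analyzed for gain or loss.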

[14] = read-out: adenosine kinase (ADK) gene, ADK (gene 132); assay: LTEA_HepaRG_ADK: Life Technologies and Expression Analysis (LTEA) Assay for adenosine kinase (ADK) gene using HepaRG (AID 2283471)
Procedure, shortened: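 Read-out is ADK transcript level measured by qRT-PCR and normalised to three housekeeping genes. Cells are human HepaRG, dosed for 48 h at up to 100 uM in 0.5% DMSO. Gain or loss of signal is fitted against DMSO controls.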

Measured: AC50

Chain of Cytochrome P450 2C19 (Homo sapiens) (P33261 whole entry, looked up): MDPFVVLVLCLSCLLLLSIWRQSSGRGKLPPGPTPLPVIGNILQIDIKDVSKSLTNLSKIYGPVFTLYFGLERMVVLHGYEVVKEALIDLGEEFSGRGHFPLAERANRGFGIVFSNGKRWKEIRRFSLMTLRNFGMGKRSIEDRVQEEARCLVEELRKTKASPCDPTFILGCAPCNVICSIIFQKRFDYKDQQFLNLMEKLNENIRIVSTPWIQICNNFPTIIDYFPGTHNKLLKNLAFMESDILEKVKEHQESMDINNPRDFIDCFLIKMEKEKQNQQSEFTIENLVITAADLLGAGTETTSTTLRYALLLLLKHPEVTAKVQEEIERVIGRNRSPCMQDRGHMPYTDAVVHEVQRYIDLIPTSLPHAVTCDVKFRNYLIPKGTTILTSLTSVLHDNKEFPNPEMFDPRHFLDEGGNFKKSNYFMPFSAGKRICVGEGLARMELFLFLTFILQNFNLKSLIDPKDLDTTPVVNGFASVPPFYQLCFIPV
Chain of Caspase-3 (Homo sapiens) (P42574 whole entry, looked up): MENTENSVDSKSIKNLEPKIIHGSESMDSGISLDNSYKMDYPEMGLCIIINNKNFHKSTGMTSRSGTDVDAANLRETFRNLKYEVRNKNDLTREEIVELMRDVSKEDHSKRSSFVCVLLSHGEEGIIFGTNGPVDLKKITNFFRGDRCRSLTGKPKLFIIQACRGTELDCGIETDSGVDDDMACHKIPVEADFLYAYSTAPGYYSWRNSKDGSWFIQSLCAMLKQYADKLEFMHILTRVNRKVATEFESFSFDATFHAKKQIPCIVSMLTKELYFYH
Chain of Cytochrome P450 3A4 (Homo sapiens) (P08684 whole entry, looked up): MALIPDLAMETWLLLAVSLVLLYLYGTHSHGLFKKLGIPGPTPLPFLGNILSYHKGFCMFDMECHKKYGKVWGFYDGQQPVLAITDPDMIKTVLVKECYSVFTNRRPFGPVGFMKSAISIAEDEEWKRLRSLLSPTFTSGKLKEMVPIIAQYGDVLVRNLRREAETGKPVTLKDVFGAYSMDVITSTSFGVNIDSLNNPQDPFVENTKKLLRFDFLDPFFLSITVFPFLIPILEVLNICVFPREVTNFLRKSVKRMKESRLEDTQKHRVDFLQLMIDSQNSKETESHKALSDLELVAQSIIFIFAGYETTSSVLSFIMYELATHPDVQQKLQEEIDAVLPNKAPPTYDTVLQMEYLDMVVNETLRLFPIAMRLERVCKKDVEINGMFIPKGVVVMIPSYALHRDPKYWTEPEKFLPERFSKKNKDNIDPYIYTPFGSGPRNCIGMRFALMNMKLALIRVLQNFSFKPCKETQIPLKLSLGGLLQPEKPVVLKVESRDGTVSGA
Chain of Apoptosis regulator Bcl-2 (Homo sapiens) (P10415 whole entry, looked up): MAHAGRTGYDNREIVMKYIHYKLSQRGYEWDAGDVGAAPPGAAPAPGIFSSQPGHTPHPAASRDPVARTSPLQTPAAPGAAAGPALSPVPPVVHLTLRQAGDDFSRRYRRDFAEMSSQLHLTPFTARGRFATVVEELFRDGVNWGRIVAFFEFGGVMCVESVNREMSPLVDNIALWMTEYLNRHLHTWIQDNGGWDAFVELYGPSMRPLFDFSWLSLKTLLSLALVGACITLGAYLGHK

COC(=O)CCC(=O)OC
not listed: [14]
inactive: all other assays above

CCCC[C@H]1CN(CC2CCOCC2)C(=O)OC12CCN(C1(C)CCN(C(=O)c3c(C)ncnc3C)CC1)CC2
not listed: [3]
inactive: all other assays above

C#CC(O)C(CC)CCCC (stereo not drawn)
not listed: [3] | [8]
inactive: all other assays above

COC(=O)[C@H]1[C@H]2C[C@@H]3c4[nH]c5cc(OC)ccc5c4CCN3C[C@H]2C[C@@H](OC(=O)c2cc(OC)c(OC)c(OC)c2)[C@@H]1OC
inactive: [14] | BCL2L11 (gene 10018) | [4] | Caspase-3 (Homo sapiens) | [5] | [7]
active: [1] 60.8 µM | [2] 55.6 µM | [6] 9.74 µM | [9] 63.4 µM | CYP2C8 (gene 1558) 63.5 µM | CYP2C9 (gene 1559) 60.9 µM | CYP2E1 (gene 1571) 49.3 µM | CYP4A11 (gene 1579) 48.8 µM | [11] 55.1 µM | [12] 42.2 µM | [13] 64.2 µM
